From PubChem
Most compounds without a hit are left out; they make up all but 5.7% or so of the library.
DRD3 antagonist: blocks the human D3 dopamine receptor. P35462. D3R cells, DiscoveRx beta-arrestin luminescence, antagonist mode; stronger effect = lower value. max response, negative = inhibition, %. 2.5% of 360,000 active. AID 652054; in the data active means max response below about -50%; inconclusive means no clear call, values can overlap the other calls; further: on the % scale 0 is the no-effect control and ±100 the full control effect
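Cells expressing the human receptor were seeded at 1500 cells/well, incubated overnight at 37 degrees C in 5% CO2, then exposed to library compounds with dopamine controls for 90 minutes at 37 degrees C before luminescent detection.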
DRD3 agonist: agonists of human D3 dopamine receptor; P35462; D3R DiscoveRx beta-arrestin cells, luminescence, 90 min; max activation, %; 0.58% of 410,000 active; in the data active means max activation above about 30%; further: 0% is about no effect
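Agonist mode: compounds and dopamine controls were applied to plated cells for 90 min at 37 degrees C after an overnight attachment at 1500 cells/well. Luminescent read-out followed 30 - 60 minutes at room temperature with DiscoveRx detection reagent.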
HEK293 tox: cytotoxicity in counter-screen for GLP-1R inverse agonists; 0.13% of 410,000 active; AID 624418; HEK293 cAMP-luciferase reporter cells, luminescence, 24 h; Potency, µM (series often up to 38.3 µM), inactives show at the highest dose activity change, negative = inhibition, most hits filed as inhibitors;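 further: loss of luciferase light is scored as toxicity; potency means the concentration at half of the fitted maximal effect; on the % scale 0 is the no-effect control and ±100 the full control effect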
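To flag toxic compounds, the library was rerun on cells for 24 hr at 37 deg C and 5% CO2. Viability-linked luminescence was captured 12 min after adding luciferase detection reagent.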
ClpP mod: qHTS Assay for Activators of ClpP | ATP-dependent Clp protease proteolytic subunit (Bacillus subtilis (strain 168)), P80244 | purified B. subtilis ClpP, FRET peptide cleavage, 20 min | Potency, µM (top dose mostly 57.5 µM), inactives show at the highest dose activity change, negative = active | 1.9% of 340,000 active | AID 651965, 2013; active means well fitted falling curve with a large enough effect; inconclusive means small, poorly fitted or top-dose-only effect; inactive means no such curve, though single readings can be large or run the other way; further: potency means the concentration at half of the fitted maximal effect; the source files actives as falling curves though it sought activators and does not explain the sign; nearly all actives have a fitted effect of over 65% in size
Target sequence (P80244 whole entry, looked up): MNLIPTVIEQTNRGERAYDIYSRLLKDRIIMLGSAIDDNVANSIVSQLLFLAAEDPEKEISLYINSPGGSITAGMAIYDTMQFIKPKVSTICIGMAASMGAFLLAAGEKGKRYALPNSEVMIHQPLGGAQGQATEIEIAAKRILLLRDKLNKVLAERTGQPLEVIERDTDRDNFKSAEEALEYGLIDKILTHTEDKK
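Buffer: 100 mM Tris/HCl pH8, 100 mM KCl, 0.05% low protease BSA, 2.5% glycerol, 0.01% Tween-20. ClpP 10 microg/mL final; 20 min RT; delta FRET normalized to ADEP and DMSO controls.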
GLP-1R agonist: agonists of human GLP-1 receptor | AID 624172 | Potency, µM (series often up to 45.6 µM), inactives show at the top dose activation, usual class: activators | 0.007% of 380,000 active | HEK293 GLP-1R CRE-luciferase, luminescence, 4-6 h; cells express a hypersensitive GLP-1R form; further: potency means the concentration at half of the fitted maximal effect; % of control where 0% means no effect
Target sequence (P43220 whole entry, looked up): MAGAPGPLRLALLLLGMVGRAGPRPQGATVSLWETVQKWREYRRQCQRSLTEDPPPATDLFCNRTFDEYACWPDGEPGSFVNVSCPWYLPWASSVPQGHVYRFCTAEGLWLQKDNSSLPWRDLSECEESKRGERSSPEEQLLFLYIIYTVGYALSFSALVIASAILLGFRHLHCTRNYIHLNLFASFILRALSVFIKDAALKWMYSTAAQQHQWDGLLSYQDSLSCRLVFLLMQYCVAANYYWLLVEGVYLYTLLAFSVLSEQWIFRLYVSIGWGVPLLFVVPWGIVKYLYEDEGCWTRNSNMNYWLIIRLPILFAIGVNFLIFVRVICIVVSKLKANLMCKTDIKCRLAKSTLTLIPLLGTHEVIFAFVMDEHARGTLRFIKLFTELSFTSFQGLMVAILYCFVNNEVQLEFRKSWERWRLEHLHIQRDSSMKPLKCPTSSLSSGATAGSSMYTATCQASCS
GLP-1R inv ag: acts as inverse agonist at human GLP-1 receptor. P43220. HEK293 GLP-1R CRE-luciferase, luminescence, 24 h; GLP-1R form is constitutively active. Potency, µM (doses to about 38.3 µM), without a hit: at the top dose activity change, negative = inhibition, usual class: inhibitors. 1.6% of 410,000 active. AID 624417; further: potency means the concentration at half of the fitted maximal effect; on the % scale 0 is the no-effect control and ±100 the full control effect; nearly all actives have a fitted effect of over 55% in size
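Using stably transfected HEK293 (constitutively active GLP-1R, cAMP-luciferase reporter), compounds were incubated 24 hr and luciferase measured by luminescence.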
The depositor's hits bear a star; ? = inconclusive; . = no result shown; [ ] = another dose, or the depositor's remark. Unless noted, the call rests on the fitted dose curve; in most records, active means well fitted curve in the direction sought with a large enough effect; inconclusive means small, poorly fitted or top-dose-only effect, or another doubt; inactive means no such curve, though single readings can be large; an effect the other way counts as inactive or inconclusive.

SMILES | DRD3 antagonist | DRD3 agonist | HEK293 tox | ClpP mod | GLP-1R agonist | GLP-1R inv ag
CCn1nnc2cc(C(=O)Nc3ccc(Cl)cc3C)ccc21 | . | -5 | 3% | -1% | . | 15%
COc1ccc([N+](=O)[O-])cc1NC(=O)C(C)N(C)Cc1ccc(Br)cc1 (stereo not drawn) | -64* | -24 | -2%[1.53 µM] | -1% | 5% | 20%
CNc1cncc(-c2cccc(OC)c2F)n1 | 5 | 8 | 3% | 4% | 6% | 14%
[O-]/C(=C(\C(=S)Nc1ccc(SC(F)F)cc1)[n+]1ccccc1)c1ccc(Cl)cc1Cl | -25 | 0 | -18% | . | 5% | 1.1µM*
COc1ccc(-c2ccc(C)cc2)cc1[C@H]1[C@@H]2C=CCC[C@@]2(C)C(=O)N1Cc1ccccc1 | -56* | -44 | 1% | ? | 5% | 10µM*
CCC1Oc2ccccc2N(CC(=O)NCc2cc(OC)ccc2OC)C1=O (stereo not drawn) | . | 12 | 6% | -1% | . | 4%
COc1ccc(C(=O)NCCN2CCC(n3c(=O)[nH]c4ccccc43)CC2)cc1F | -91* | -11 | 0% | 0% | -4% | -11%
Cc1cc(Nc2nc3ccccc3c3nnc(C)n23)ccc1Br | . | 4 | 5% | -8% | . | -3%
Cc1ccc(-n2cc(CN3CCC(CO)(Cc4cccc(C(F)(F)F)c4)CC3)cn2)cc1 | -61* | -10 | ? | . | -4% | ?
Nc1ccccc1C(=O)NC(=O)Nc1ccc(Oc2ncc(Br)cn2)c(Cl)c1 | -18 | -9 | ? | 22µM* | 20% | -45%
Cc1noc(C)c1C(=O)OC(C)C(=O)c1c[nH]c2ccccc12 (stereo not drawn) | 5 | 6 | -2% | -1% | 1% | -20%
C=C1C(=O)[C@@]23[C@H](O)C[C@@H]4C(C)(C)CC[C@H](O)[C@@]4(C)[C@@H]2CC[C@@H]1[C@H]3O | -57* | -15 | ? | 1% | -10% | ?
CC/C(=N\Nc1ccc([N+](=O)[O-])cc1[N+](=O)[O-])c1ccc(O)cc1 | -12 | 2 | 10% | 1% | -5% | -22%
Cc1ccc(NC(=S)NC(=O)c2ccc(-c3ccc(Cl)cc3)o2)c(O)c1 | -101* | -16 | -27% | -3% | -10% | ?
COc1ccc(NC(=O)C2=C(C)Nc3c(C(=O)Nc4ccc(C)cc4)cnn3C2c2cccc(Cl)c2)cc1 (stereo not drawn) | . | -2 | -1% | -5% | . | -29%
Cc1ccc(OCCN2CCNCC2)c([N+](=O)[O-])c1 | -87* | -11 | -2% | -1% | -5% | -25%
COc1ccc(C2C3=C(CCCC3=O)Nc3ccc4ncccc4c32)cc1OC (stereo not drawn) | 13 | -2 | 12%[0.307 µM] | 6.3µM* | 15% | -5%[0.307 µM]
Nc1ccc(N(CCO)CCO)cc1 | ? | -3 | 14% | . | 2% | -13%
COCC(=O)NC1CC2CCCC(C1)N2Cc1ccccc1 (stereo not drawn) | -77* | 2 | -4% | -1% | -5% | 0%
CN(C)S(=O)(=O)c1cccc(C(=O)Nc2cc(S(=O)(=O)N3CCOCC3)ccc2N2CCCC2)c1 | 5 | 2 | -31% | 1% | 14% | 10%
O=C1C2C(c3ccccc3)CC=CC2[C@H](c2cccc([N+](=O)[O-])c2)N1Cc1ccccc1 (stereo partly drawn) | -15 | -6 | 3% | -1% | -5% | 10µM*
C/C(=C\c1ccccc1)C(=O)N1CCN(Cc2ccc3c(c2)OCO3)CC1 | -28 | -16 | -12% | 0% | 2% | ?
COc1ccc(Cl)cc1NC(=O)CSc1nc(=O)n(CCN(C)C)c2c1CCCC2 | -21 | -20 | 0% | -4% | -1% | 11µM*
CCc1ccc(OCCCCn2c(CCNC(=O)C3CCCCC3)nc3ccccc32)cc1 | . | . | . | -1% | . | .
C[C@H](CO)N1C[C@H](C)[C@@H](CN(C)Cc2ccc(Cl)c(Cl)c2)Oc2c(NS(=O)(=O)c3ccc(F)cc3)cccc2C1=O | 40 | -24 | ? | 1% | -1% | 11µM*
SMILES | DRD3 antagonist | DRD3 agonist | HEK293 tox | ClpP mod | GLP-1R agonist | GLP-1R inv ag
COc1ccc2[nH]c(-c3ccc(C)cc3)cc(=O)c2c1 | -8 | -16 | 0% | 5% | -4% | 3.2µM*
CCc1cccc(OCCN2CCCC2)c1 | -60* | -34 | 15% | -16% | 0% | 5%
Cc1ccc(NNC(=O)c2cc(C(C)(C)C)nn2Cc2ccccc2)cc1 | -9 | -13 | 4% | -3% | -1% | 3.2µM*
CCOc1cc(C(=O)N(Cc2nc(-c3ccc(C)cc3)no2)C(C)C)cc(OCC)c1OCC | . | -13 | -2% | -1% | 1% | -4%
Cc1nnc(Cc2ccccc2)c2n[nH]c(C)c12 | 2 | -4 | -11% | -3% | 2% | -22%
Oc1ccccc1-c1cc(-c2ccc(F)cc2)n[nH]1 | 3 | 2 | -24% | 2% | -8% | ?
O=C(O)c1ccc2cccc(Cl)c2c1O | -20 | -3 | 11% | 18µM* | 1% | -13%
CCCCNC(=O)CCCCCn1c(=O)[nH]c2cc(OC)c(OC)cc2c1=O | -18 | -8 | -8% | 28µM* | 2% | 7%
O=C(NCc1cccc(Cl)c1)c1cccn1-c1nnc(N2CCCC2)s1 | . | -6 | -10% | -10% | . | -9%
Nc1nc(N)c(N=Nc2ccc(S(N)(=O)=O)cc2)c(=O)[nH]1 | -55* | -6 | ? | 2% | -1% | 11%
Cc1ccc(C)c(CN2CCC(n3nccc3NC(=O)CCCc3ccccc3)CC2)c1 | -65* | -18 | ? | -1% | -3% | ?
COc1ccc(Cl)cc1C(=O)Nc1ccc2oc(-c3ccc(C(C)(C)C)cc3)nc2c1 | . | 8 | 0% | -15% | . | -1%
CCN(CC)c1ccc(NC(=O)C2COc3ccc(OC)cc3C2)c(C)c1 (stereo not drawn) | . | -20 | ? | -2% | . | ?
Cc1ccc(C2(O)CCN(CCCC(=O)c3ccc(F)cc3)CC2)cc1 | . | -27 | . | . | -4% | .
CCOC(=O)C1=C(CSc2nc3ccccc3s2)NC(=O)NC1c1cc(C)ccc1C (stereo not drawn) | 34 | 31* | -10% | -9% | 1% | ?
COc1ccc(NC(=O)c2nc(S(=O)(=O)Cc3ccc(C)cc3)ncc2Cl)cc1 | . | -25 | -4% | 3% | . | 7%
Fc1ccccc1-c1ccc(-c2nc3ccc(Cl)cn3c2Nc2ccc(Cl)cc2)o1 | . | . | . | -11% | . | .
COc1ccc(-c2cc(=O)oc3c4c(ccc23)OCN(Cc2ccccc2)C4)cc1 | . | -2 | 94% | -7% | . | 2%
CCN1CCN(CC(=O)Nc2c(OC)cccc2OC)CC1 | -20 | -9 | 14% | 22µM* | -2% | -1%
COC(=O)[C@@]12C[C@@H](CC(=O)NCC3CCCCC3)C(=O)N(CCc3ccc(OC)c(OC)c3)C1=CCC(C)(C)C2 | -26 | -7 | -4% | -1% | . | ?
COC(=O)C(CC(C)C)Oc1ccc2c(C)cc(=O)oc2c1 (stereo not drawn) | 7 | 1 | -18% | 16µM* | 2% | -8%
Cn1c(=S)c2[nH]c(SCCN3CCCC3)nc2n(C)c1=O | -18 | -1 | ? | -3% | -5% | 5.6µM*
CCCCCc1cc(=O)oc2c(C(CCN3CCN(c4ccccc4)CC3)c3ccc(N(C)C)cc3)c(OC)cc(OC)c12 (stereo not drawn) | -52* | -45 | 0% | -1% | -6% | ?
